Compound activity from PubChem BioAssay.
Compounds with a hit are over-represented: about 19% of the library has one in this group of screens.
HT1080NT lethal – kills 2HG-producing HT-1080-NT fibrosarcoma cells; HT-1080-NT fibrosarcoma viability, CellTiter-Glo ATP luminescence, 48 h; Potency, µM (series often up to 46.1 µM), without a hit: at the highest dose activity, negative = less viability, most hits filed as cytotoxic; 1.6% of 360,000 active; AID 686970;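 also: NT is the 2HG producing partner of a matched IDH1 knockdown line; potency is read from the fitted curve at half-maximal effect; 0% = DMSO-treated cells and -100% = media-only wells without cells; nearly all actives have a fitted effect of over 55% in size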
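Toxicity toward the 2HG-producing NT line was scored as %Activity, normalised to DMSO and no-cell wells, from CellTiter-Glo luminescence after 48 hours' treatment.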
ELG1 repair inh – ELG1-dependent DNA repair inhibition. HEK293T ELG1-luciferase reporter, luminescence, 16 h; DNA damage induced by 5-fluorouridine. Potency, µM (highest dose often 46.1 µM), inactives show top-dose activity change, negative = inhibition, most hits filed as inhibitors. 2.3% of 330,000 active. AID 504467; also: potency is read from the fitted curve at half-maximal effect; nearly all actives have a fitted effect of over 55% in size
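DMSO vehicle served as the neutral condition. Each well held 2,000 cells given 5-fluorouridine plus compound; after 16 hr at 37 °C/5% CO2, ONE-Glo was added and luciferase measured 30 min later.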
IL-1B inflam inh – blocks inflammasome-driven IL-1 beta release; THP-1 LPS/ATP IL-1B secretion, AlphaLISA, 16 h; active compounds read low; activity change, % at 57.5 µM; 4.7% of 360,000 active; AID 743279; in the data active = activity change below about -50%; inconclusive = mostly about -30% to -49%
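Secreted IL-1B measured by AlphaLISA bead assay after 16 h compound exposure of THP-1 cells; compounds (final up to 57.5 uM) added 1 h before LPS (250 ng/mL) and ATP (1.25 mM) stimulation; lower signal means less secretion.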
HT1080 IDH1KD tx – HT-1080 IDH1 knockdown cell toxicity (counter line); HT-1080 IDH1 knockdown viability, ATP luminescence, 48 h; Potency, µM (series often up to 46.1 µM), without a hit: at the top dose activity, negative = toxicity, usual class: cytotoxic; 2% of 360,000 active; AID 686971;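 also: potency is read from the fitted curve at half-maximal effect; 0% = DMSO wells and -100% = cell-free medium wells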
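Using the IDH1-knockdown HT-1080 line run in the same batch and compound series as the NT line, viability after 48 h at 37 °C was determined by CellTiter-Glo luminescence and expressed as % activity.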
DT40 TDP1 CPT – growth inhibition of DT40 Tdp1-/-;hTDP1 cells with camptothecin (screen for TDP1 inhibitors). chicken DT40 Tdp1-/-;hTDP1 cells + 20 nM CPT, ATP luminescence, 48 h. 12% of 420,000 active. Potency, µM (highest dose often 46.2 µM), without a hit: at the top dose activity change, negative = growth inhibition, usual class: inhibitors; also: potency is read from the fitted curve at half-maximal effect; nearly all actives have a fitted effect of over 55% in size
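Cell growth measured by CellTiter-Glo luminescence after a minimum 48 h, 37 C compound exposure with 20 nM CPT in Tdp1-knockout DT40 cells stably expressing hTDP1, seeded 400/well; qHTS titration format.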
TDP1 cell noCPT – qHTS for Inhibitors of human tyrosyl-DNA phosphodiesterase 1 (TDP1): qHTS in cells in absence of CPT; AID 686978, 2013; DT40 Tdp1-/- hTDP1 cells, no CPT, ATP luminescence, 48 h; 15% of 420,000 active; Potency, µM (highest dose often 46.2 µM), inactives show at the highest dose activity change, negative = growth inhibition, actives largely listed as inhibitors; also: potency is read from the fitted curve at half-maximal effect; nearly all actives have a fitted effect of over 55% in size
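DT40 Tdp1-/-;hTDP1 cells, no CPT (DMSO vehicle only), 400 cells/well; compounds pin-transferred; ≥48 hr, 37 °C; CellTiter-Glo 30 min RT dark, luminescence read.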
An asterisk follows results filed as active; ? = inconclusive; . = not tested or not shown; [ ] = remark or other dose. Unless noted, calls follow the shape of the dose curve; as a rule, active = well fitted curve in the direction sought with a large enough effect; inconclusive = small, poorly fitted or top-dose-only effect, or another doubt; inactive = no such curve, though single readings can be large; an effect the other way counts as inactive or inconclusive. Unless noted, % is scaled to controls: 0 for no effect and ±100 for the full control effect.

SMILES	HT1080NT lethal	ELG1 repair inh	IL-1B inflam inh	HT1080 IDH1KD tx	DT40 TDP1 CPT	TDP1 cell noCPT
CCC(Sc1nc2cc3c(cc2c(=O)n1CCCC(=O)NCc1ccc(OC)cc1)OCO3)C(=O)NCCCOC (stereo not given)	.	.	.	.	3%	?
C[C@@H]1CN([C@H](C)CO)C(=O)c2c(c3ccccc3n2C)-c2ccccc2CO[C@@H]1CN(C)S(=O)(=O)c1cccs1	-18%	.	12	?	?	21µM*
COc1ccc(-c2[nH]ncc2-c2cscn2)c(O)c1	?	1%	-13	3%	-15%	-6%
CCOC(=O)c1c(-c2ccccc2Cl)csc1NC(=O)CSc1nc(C)cc(=O)[nH]1	-4%	1%	0	1%	-10%	-26%
CCC1(c2ccc(F)cc2)NC(=O)N(CC(=O)N2c3ccccc3CC2C)C1=O (stereo not given)	-16%	?	4	-2%	?	?
COc1cccc(C2=CC(=O)C[C@H](c3ccc4c(c3)OCO4)C2)c1OC	-18%	?	-6	-4%	1%	?
Cc1[nH]c2ccccc2c1/C=N/Nc1nc(Nc2ccc(F)cc2)nc(N2CCOCC2)n1	-4%	21µM*	1	0%	-21%	-24%
COc1ccc(/C=N/NC(=O)c2cnccn2)c(OC)c1OC	0%	-5%	-9	0%	6%	-11%
Cc1ccccc1Cn1c2ccccc2c2cnn(CC(=O)NC3CCCCCC3)c(=O)c21	.	.	.	.	12µM*	10µM*
Cn1c(=O)c2cc(S(=O)(=O)N3CCOCC3)ccc2n(C)c1=O	-12%	-24%	-2	-4%	-20%	1%
O=C(CN1C(=O)NC2(CCCCCC2)C1=O)Nc1ccc2c(c1)CCC2	-12%	-8%	9	-17%	?	12µM*
COC(=O)[C@@H]1CCCN1C(=O)c1cc(NC(=O)c2ccccc2)cc2ncn(C3CCCC3)c12	.	.	.	.	-21%	-23%
COc1cc2oc(-c3ccc(O)cc3)cc(=O)c2c(O)c1OC	-1%	?	-17	-5%	-88%	18µM*
Cc1cccc(CN2CCN(C3CN(CCc4ccccc4)S(=O)(=O)C3)CC2)c1 (stereo not given)	5%	.	0	-3%	?	?
O=C(/C=C/c1ccc(Cl)cc1)NC1CC2CCC1C2 (stereo not given)	-5%	?	-99*	-10%	-1%	?
N#CC(C#N)=Cc1cc2ccccc2nc1N1CCOCC1	5%	20%	-10	3%	13µM*	10µM*
O=C(NC12CC3CC(CC(C3)C1)C2)N(Cc1ccccc1)Cc1ccncc1	-10%	?	-28	-8%	13µM*	18µM*
CCCOC(=O)CSc1ncnc2sc3c(c12)CCC(C)C3 (stereo not given)	.	.	.	.	-18%	-24%
CN(C)c1ccc(N=Nc2ccccc2C(=O)OCC(=O)NCC2CCCCC2)cc1	-2%	?	?	-13%	?	21µM*
COc1ccc(-c2cc(C3CCNCC3)[nH]n2)cc1	4%	7%	-9	8%	?	?
COc1ccc(CNC(=O)CC(C)n2nc(C)cc2C)cc1 (stereo not given)	.	.	.	.	-14%	-6%
CCn1c(-c2ccc[nH]c2=O)nc2ccccc21	0%	9%	22	-1%	0%	9%
CCOC(=O)CSc1nc2sc3c(c2c(=O)n1-c1ccc(OCC)cc1)CCN(C)C3	-2%	-7%	17	2%	?	23µM*
CC(=O)c1c(C)nc2nc(-c3ccccc3)nn2c1C	.	.	.	.	-5%	-8%
CC(=O)Nc1ccc(N2C(C(C)=O)=NN(c3ccccc3)C2c2cccs2)cc1 (stereo not given)	-6%	-8%	-2	?	?	?
SMILES	HT1080NT lethal	ELG1 repair inh	IL-1B inflam inh	HT1080 IDH1KD tx	DT40 TDP1 CPT	TDP1 cell noCPT
Nc1[nH]c(=S)nc2nnsc12	.	.	.	.	11µM*	11µM*
Clc1ccc2nc(-c3ccc(Br)o3)c(Nc3ccc4c(c3)OCCO4)n2c1	.	.	.	.	21µM*	?
Nc1ccc(C(=O)N/N=C\c2cc(N=Nc3cccc4ccccc34)ccc2O)cc1	?	?	27	12µM*	5.2µM*	4.6µM*
COc1ccc(-c2c(C#N)c(SCC(=O)Nc3ccccc3)nc3c2CCCC3)cc1	11%	.	-9	-13%	26µM*	?
CCOc1ccc(-c2cc(C(=O)NCc3ccc(OCC)c(OC)c3)[nH]n2)cc1	.	.	.	.	0%	-25%
CC(=O)OC1[C@H](Oc2c(O)c(C)c3c4c2[C@@H](C)CC[C@@H]4[C@@H](C)C[C@@H]3C=C(C)C)OC[C@@H](O)[C@@H]1O (stereo not given in full)	-22%	18%	-3	10%	5%	-31%
COC(=O)C1=C(C)N(Cc2ccccc2)C(=NCCc2ccccn2)N[C@H]1c1cccc(F)c1	-12%	-3%	-55*	0%	16µM*	?
CC(=O)N1N=C(c2ccc(Br)cc2)CC1c1cn(C)c2ccccc12 (stereo not given)	-2%	2%	12	-7%	?	?
Cc1ccccc1OCCSCc1nc2ccccc2[nH]1	-17%	?	7	-21%	16µM*	?
COc1ccc(N(CC(=O)N2c3ccccc3CC2C)S(=O)(=O)c2c(C)nn(C)c2C)cc1 (stereo not given)	-14%	-15%	17	-11%	?	18µM*
CCOC(=O)c1ccc(NC(=O)C2CCCN(c3cnccn3)C2)cc1 (stereo not given)	16%	?	-13	-2%	?	15µM*
O=C(CSc1nnc(-c2ccccc2)n1-c1ccccc1)c1cccs1	-2%	-23%	-23	-2%	?	12µM*
CC(C)(O)CC[C@H](OC(=O)c1ccccc1)[C@](C)(O)[C@H]1CC[C@@]2(O)C3=CC(=O)[C@@H]4C[C@@H](O)[C@H](O)C[C@]4(C)C3CC[C@]12C (stereo not given in full)	6%	-2%	-13	8%	7%	-1%
O=C(NCc1cccnc1)c1cc(Sc2ccc(F)cc2F)nc2ccccc12	-17%	21µM*	?	-14%	23µM*	21µM*
Cc1nc(N(C)Cc2ccccc2)c2nnn(Cc3ccccc3)c2n1	-7%	?	-24	-1%	23µM*	18µM*
Cc1c(Br)c([N+](=O)[O-])nn1CC(=O)N1CCN(C23CC4CC(CC(C4)C2)C3)CC1	-6%	3%	-1	-3%	-19%	-23%
O=C(NCCN1CCC(n2c(=O)[nH]c3ccccc32)CC1)N1c2ccccc2Sc2ccccc21	-12%	.	-2	-14%	?	16µM*
